Experimental data: PubChem BioAssay (Tox21)
Records with an inconclusive call do not appear. Activity calls are given as the source filed them. Unless noted, calls come from the whole dose curve; as a rule, active = well fitted curve in the direction sought with a large enough effect in the repeat runs; inconclusive = weak or mixed curves; inactive = no such curve, though single readings can be large; an effect the other way counts as inactive or inconclusive.

Key:
[1] = qHTS assay for small molecules that induce genotoxicity in human embryonic kidney cells expressing luciferase-tagged ATAD5 (AID 651632); note: % is set by controls: 0 for no effect and ±100 for the full control effect; nearly all actives have a fitted effect of over 15% in size
Summary of the method: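 Quantitative HTS in HEK293T expressing luciferase-tagged ATAD5, whose levels rise upon DNA damage. Exposure ran 16 hr at 37C and 5% CO2, with luminescence read 30 min after Amplite addition at room temperature.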

[2] = qHTS assay for small molecule agonists of the p53 signaling pathway - cell viability (AID 651633; calls by dose curve;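 note: p53RE-bla HCT reporter cells with a stable beta-lactamase p53 reporter; series mostly up to about 83 µM; % is set by controls: 0 for no effect and ±100 for the full control effect; nearly all actives have a fitted effect of over 30% in size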)
Summary of the method: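 p53RE-bla cells were treated with compound for 16 hours at 37 C. Cytotoxicity was then measured as CellTiter-Glo luminescence after 30 min at room temperature.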

[3] = qHTS assay for small molecules that induce genotoxicity in human embryonic kidney cells expressing luciferase-tagged ATAD5 - cell viability (AID 651634; calls by dose curve; note: % is set by controls: 0 for no effect and ±100 for the full control effect; nearly all actives have a fitted effect of over 25% in size)
Summary of the method: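 After 15.5 hr incubation with compound at 37C, 5% CO2, HEK293T ATAD5-luciferase cells received CellTiter-Fluor reagent; fluorescence intensity was quantified following 30 min at 37C.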

[4] = qHTS assay to test for compound auto fluorescence at 590 nm (red) in HepG2 cells (AID 720674); note: % is set by controls: 0 for no effect and ±100 for the full control effect
Summary of the method: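 Seeding: 2,000 HepG2 cells/well, MEM/10% FBS, overnight 37 C. Dosing: compound vs DMSO. Incubation: 1 hr, 37 C, 5% CO2. Read: fluorescence 540 ex/590 em, Rose Bengal sodium as red reference.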

[5] = qHTS assay to test for compound auto fluorescence at 535 nm (green) in HepG2 cells (AID 720675); note: % is set by controls: 0 for no effect and ±100 for the full control effect
[6] = qHTS assay to test for compound auto fluorescence at 460 nm (blue) in HEK293 cells (AID 720678); note: % is set by controls: 0 for no effect and ±100 for the full control effect
Summary of the method: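 Cells were seeded and left to adhere for 4-5 hr at 37C. Compounds were then pin-transferred. After an overnight incubation at 37C under 5% CO2, intrinsic fluorescence at 405/460 nm was measured and referenced to triamterene.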

[7] = qHTS assay to test for compound auto fluorescence at 590 nm (red) in HEK293 cells (AID 720679); note: % is set by controls: 0 for no effect and ±100 for the full control effect
Summary of the method: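 Each well held 2,000 HEK293 cells in medium containing 10% dialyzed FBS. Following 4-5 hr attachment at 37C, 23 nL test compound or DMSO was added; plates sat overnight, and red fluorescence (540/590nm) was recorded.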

[8] = qHTS assay to test for compound auto fluorescence at 535 nm (green) in HEK293 cells (AID 720680); note: % is set by controls: 0 for no effect and ±100 for the full control effect
[9] = qHTS assay to test for compound auto fluorescence at 460 nm (blue) in HEK293 cell free culture (AID 720681); note: % is set by controls: 0 for no effect and ±100 for the full control effect
Summary of the method: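 Compounds were added to cell-free DMEM with 10% FBS and fluorescence read directly. The blue channel used 405 nm excitation and 460 nm emission, with triamterene as the reference fluorophore.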

[10] = qHTS assay to test for compound auto fluorescence at 535 nm (green) in HEK293 cell free culture (AID 720682); note: % is set by controls: 0 for no effect and ±100 for the full control effect
Summary of the method: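 Fluorescein serves as the green reference fluorophore; each compound's intrinsic emission at 535 nm (excitation 485 nm) is reported as an equivalent amount of that dye, measured in serum-containing DMEM without cells.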

[11] = qHTS assay to test for compound auto fluorescence at 590 nm (red) in HEK293 cell free culture (AID 720683); note: % is set by controls: 0 for no effect and ±100 for the full control effect
Summary of the method: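 Cell-free wells of DMEM with 10% FBS received compound, and intrinsic fluorescence was read at excitation/emission 540/590 nm. Values expressed as equivalence to Rose Bengal sodium.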

[12] = qHTS assay to test for compound auto fluorescence at 590 nm (red) in HepG2 cell free culture (AID 720684); note: % is set by controls: 0 for no effect and ±100 for the full control effect
Summary of the method: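 Rose Bengal sodium served as the reference for red signal. Test compounds were dispensed into serum-containing MEM (10% FBS) without cells, and plates were read at 540/590 nm.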

[13] = qHTS assay to test for compound auto fluorescence at 460 nm (blue) in HepG2 cell free culture (AID 720685); note: % is set by controls: 0 for no effect and ±100 for the full control effect
Summary of the method: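 Cell-free plates of MEM plus 10% FBS received 23 nL compound or DMSO vehicle; blue-channel (405/460 nm) intensity scored against triamterene as reference fluorophore.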

[14] = qHTS assay to test for compound auto fluorescence at 535 nm (green) in HepG2 cell free culture (AID 720686); note: % is set by controls: 0 for no effect and ±100 for the full control effect
[15] = qHTS assay to test for compound auto fluorescence at 460 nm (blue) in HepG2 cells (AID 720687); note: % is set by controls: 0 for no effect and ±100 for the full control effect
Summary of the method: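 HepG2 cells in MEM with 10% FBS, attached overnight at 37 C, were exposed to compound or DMSO for 1 hr at 37 C, 5% CO2. Blue fluorescence was read at 405/460 nm, with triamterene as reference fluorophore.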

[16] = qHTS assay to identify small molecule antagonists of the glucocorticoid receptor (GR) signaling pathway - cell viability counter screen (AID 720693); note: % is set by controls: 0 for no effect and ±100 for the full control effect; nearly all actives have a fitted effect of over 55% in size
[17] = qHTS assay for identifying genotoxic compounds that show differential cytotoxicity against isogenic chicken DT40 cell lines with known DNA damage response pathways - wild type cell line (AID 743012); note: % is set by controls: 0 for no effect and ±100 for the full control effect; nearly all actives have a fitted effect of over 60% in size
Summary of the method: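 Luminescent ATP viability signal (CellTiter-Glo, 30 min RT) recorded after wild type DT40 cells were incubated with compounds for 40 h at 37 C/5% CO2.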

[18] = qHTS assay for identifying genotoxic compounds that show differential cytotoxicity against isogenic chicken DT40 cell lines with known DNA damage response pathways - Rad54/Ku70 mutant cell line (AID 743015); note: % is set by controls: 0 for no effect and ±100 for the full control effect; nearly all actives have a fitted effect of over 60% in size
[19] = qHTS assay to identify small molecule antagonists of the androgen receptor (AR) signaling pathway using the MDA cell line - cell viability counter screen (AID 743041; note: % is set by controls: 0 for no effect and ±100 for the full control effect; nearly all actives have a fitted effect of over 45% in size)
Summary of the method: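 Cytotoxicity counter screen: MDA-kb2 AR-luc cells, compound + R1881, 16 h, 37C, 0% CO2; CellTiter-Fluor added at 15.5 h, fluorescence read after 30 min.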

[20] = qHTS assay to identify small molecule antagonists of the thyroid receptor (TR) signaling pathway - cell viability counter screen (AID 743064); note: % is set by controls: 0 for no effect and ±100 for the full control effect; nearly all actives have a fitted effect of over 50% in size
Summary of the method: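 Fluorescence from CellTiter-Fluor, added after 23.5 h exposure at 37 °C, reported viability of GH3.TRE-Luc cells co-treated with compound and 1 nM T3. Measured in the same wells as the luciferase TR readout.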

[21] = tested on: thyroid hormone receptor (rat, GH3 cells); assay: qHTS assay to identify small molecule agonists of the thyroid receptor (TR) signaling pathway (AID 743066; calls by dose curve; note: % is set by controls: 0 for no effect and ±100 for the full control effect)
[22] = biological target: Estrogen receptor (Homo sapiens) (UniProt P03372); assay: qHTS assay to identify small molecule antagonists of the estrogen receptor alpha (ER-alpha) signaling pathway (AID 743069; active = well fitted curve in the direction sought with a large enough effect in the signal ratio in the repeat runs, not every such curve was filed as active; the % refers to the signal ratio; note: % is set by controls: 0 for no effect and ±100 for the full control effect)
Summary of the method: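 Beta-lactamase FRET fluorescence is read after 2 hr at room temperature with LiveBLAzer B/G substrate. Before that, ER-alpha-bla HEK293 cells sit 4 hr after plating, then receive compound plus 17beta-estradiol and incubate 18 hr at 37C.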

[23] = qHTS assay to identify small molecule antagonists of the estrogen receptor alpha (ER-alpha) signaling pathway - cell viability counter screen (AID 743074; calls by dose curve;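 note: HEK293 cells carrying ER-alpha-UAS-bla reporter stimulated with 17beta-estradiol; % is set by controls: 0 for no effect and ±100 for the full control effect; nearly all actives have a fitted effect of over 45% in size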)
[24] = biological target: Estrogen receptor (Homo sapiens) (UniProt P03372); assay: qHTS assay to identify small molecule agonists of the estrogen receptor alpha (ER-alpha) signaling pathway (AID 743075; calls by dose curve)
[25] = biological target: Estrogen receptor (Homo sapiens) (UniProt P03372); assay: qHTS assay to identify small molecule agonists of the estrogen receptor alpha (ER-alpha) signaling pathway using the BG1 cell line (AID 743079); note: potency is the fitted concentration of half-maximal effect; nearly all actives have a fitted effect of over 20% in size
[26] = qHTS assay to identify small molecule antagonists of the estrogen receptor alpha (ER-alpha) signaling pathway using the BG1 cell line (AID 743080; calls by dose curve; note: series mostly up to about 70 µM; % is set by controls: 0 for no effect and ±100 for the full control effect; nearly all actives have a fitted effect of over 25% in size)
Summary of the method: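 Antagonist mode: compounds in DMSO were pinned onto BG1-Luc-4E2 cells alongside 17beta-estradiol agonist, incubated 21.5 h, and ERE-driven luciferase measured with ONE-Glo. Cytotoxicity was multiplexed using CellTiter-Fluor fluorescence.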

[27] = qHTS assay to identify small molecule antagonists of the estrogen receptor alpha (ER-alpha) signaling pathway using the BG1 cell line - cell viability counter screen (AID 743081);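 note: compound given together with 17beta-estradiol as the ER stimulus; series mostly up to about 70 µM; % is set by controls: 0 for no effect and ±100 for the full control effect; nearly all actives have a fitted effect of over 45% in size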
Aromatase (Homo sapiens) = Aromatase (Homo sapiens) (UniProt P11511); assay: qHTS assay to identify aromatase inhibitors (AID 743083); note: series mostly up to about 70 µM; % is set by controls: 0 for no effect and ±100 for the full control effect; nearly all actives have a fitted effect of over 55% in size
[28] = qHTS assay to identify aromatase inhibitors - cell viability counter screen (AID 743084);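 note: cells stimulated with testosterone during compound exposure; % is set by controls: 0 for no effect and ±100 for the full control effect; nearly all actives have a fitted effect of over 55% in size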
[29] = biological target: Aryl hydrocarbon receptor (Homo sapiens) (UniProt P35869); assay: qHTS assay to identify small molecule that activate the aryl hydrocarbon receptor (AhR) signaling pathway (AID 743085);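 note: HG2L7.5c1 human HepG2 liver cells with stably integrated DRE-driven firefly reporter; series mostly up to about 70 µM; % is set by controls: 0 for no effect and ±100 for the full control effect; nearly all actives have a fitted effect of over 15% in size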
Summary of the method: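 Cell line HG2L7.5c1 (human hepatoma, 20× DRE-luc). Plated, 5 h 37C, compound/DMSO added, 24 h 37C. CellTiter-Fluor 30 min 37C → fluorescence; then ONE-Glo 30 min RT → luminescence.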

[30] = qHTS assay to identify small molecule that activate the aryl hydrocarbon receptor (AhR) signaling pathway - cell viability counter screen (AID 743086);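 note: HepG2 liver cells carrying the AhR DRE luciferase reporter; series mostly up to about 70 µM; % is set by controls: 0 for no effect and ±100 for the full control effect; nearly all actives have a fitted effect of over 45% in size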
Summary of the method: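 HepG2-AhR-luc (HG2L7.5c1) cells, 4000/well, treated 24 h at 37 C with compound; viability measured as CellTiter-Fluor fluorescence after 30 min in the same wells as the luciferase read.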

[31] = biological target: Peroxisome proliferator-activated receptor gamma (Homo sapiens) (UniProt P37231); assay: qHTS assay to identify small molecule agonists of the peroxisome proliferator-activated receptor gamma (PPARg) signaling pathway (AID 743094; active = well fitted activation curve with a large enough effect in the signal ratio in the repeat runs, not every such curve was filed as active; the % refers to the signal ratio)
Summary of the method: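 Reporter activation was scored by fluorescence of cleaved LiveBLAzer B/G substrate (1 h, room temperature) in PPARg-bla HEK293H cells previously treated 17 h at 37C with DMSO-dissolved compounds.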

[32] = qHTS assay to identify small molecule antagonists of the estrogen related receptor (ERR) signaling pathway - cell viability counter screen (AID 1224818)
Summary of the method: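 Quantitative high-throughput viability counter screen in ERR cells. Compounds (DMSO) incubated 17.5 h at 37 C; read-out was CellTiter-Fluor fluorescence.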

[33] = qHTS assay to identify small molecule antagonists of the estrogen related receptor (ERR) signaling pathway (AID 1224819)
Summary of the method: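 ERR reporter cell line (NTP) plated at 2,000 cells/well, settled 6 h at 37C/5% CO2, then exposed to LOPAC compounds for 18 h at 37C. One-Glo luciferase luminescence read after 30 min at room temperature.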

[34] = qHTS assay to identify small molecule agonists of the estrogen related receptor (ERR) signaling pathway (AID 1224820)
Summary of the method: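 Luminescence readout (One-Glo, 30 min RT) from NTP-supplied ERR cell line exposed to compounds for 18 h at 37 C. Cells seeded 2,000 per well and pre-incubated 6 h before pin-tool compound transfer.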

[35] = tested on: estrogen-related receptor alpha (ERRalpha) with PGC-1alpha coactivator, human; assay: qHTS assay to identify small molecule antagonists of the estrogen related receptor signaling pathway with the pleiotropic PPARgamma coactivator (PGC) (AID 1224821; calls by dose curve)
Summary of the method: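 PGC/ERR reporter cells; 6 h pre-incubation 37 C/5% CO2; pin-tool compound in DMSO, 18 h 37 C; One-Glo added, 30 min RT; luminescence read. qHTS antagonist mode.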

[36] = qHTS assay to identify small molecule antagonists of the estrogen related receptor signaling pathway with the pleiotropic PPARgamma coactivator (PGC) cell viability counter screen (AID 1224822)
Summary of the method: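 Cytotoxicity in the PGC/ERR cell line is assessed with CellTiter-Fluor, read as fluorescence intensity 30 min after reagent addition, following 17.5 h compound treatment at 37 C.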

[37] = qHTS assay to identify small molecule agonists of the estrogen related receptor signaling pathway with the pleiotropic PPARgamma coactivator (PGC) (AID 1224823)
Summary of the method: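 Luminescence readout (One-Glo, 30 min RT) from PGC/ERR cell line treated 18 h at 37 C with pin-tool-delivered DMSO compound solutions; cells plated 6 h before dosing. Quantitative HTS format.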

[38] = qHTS assay to identify small molecule phospholipidosis (PLD) inducers (AID 1259344; active = well fitted curve in the direction sought with a large enough effect; an effect the other way counts as inactive or inconclusive)
Summary of the method: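 Read-out is LipidTOX Red fluorescence (ex 595/em 615) imaged in HepG2 cells after 24 h compound exposure at 37 C, with Hoechst nuclear counterstain (ex 352/em 461) allowing per-cell normalisation.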

[39] = biological target: Nuclear receptor subfamily 1 group I member 2 (Rattus norvegicus) (UniProt Q9R1A7); assay: Rat pregnane X receptor (rPXR) activation by small molecules, qHTS assay (AID 1346983); settings: rPXR luciferase reporter cells, One-Glo luminescence, 24 h; max activation: hits give high values
Summary of the method: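 Cell-based rPXR activation assay: rPXR cells, 2,000 per well, rested 5hr at 37 C, then exposed to compounds in DMSO for 24 hr at 37 C. Luciferase activity read by One-Glo luminescence after 30 min at room temperature.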

Estrogen receptor (Homo sapiens), sequence (P03372 whole entry, looked up): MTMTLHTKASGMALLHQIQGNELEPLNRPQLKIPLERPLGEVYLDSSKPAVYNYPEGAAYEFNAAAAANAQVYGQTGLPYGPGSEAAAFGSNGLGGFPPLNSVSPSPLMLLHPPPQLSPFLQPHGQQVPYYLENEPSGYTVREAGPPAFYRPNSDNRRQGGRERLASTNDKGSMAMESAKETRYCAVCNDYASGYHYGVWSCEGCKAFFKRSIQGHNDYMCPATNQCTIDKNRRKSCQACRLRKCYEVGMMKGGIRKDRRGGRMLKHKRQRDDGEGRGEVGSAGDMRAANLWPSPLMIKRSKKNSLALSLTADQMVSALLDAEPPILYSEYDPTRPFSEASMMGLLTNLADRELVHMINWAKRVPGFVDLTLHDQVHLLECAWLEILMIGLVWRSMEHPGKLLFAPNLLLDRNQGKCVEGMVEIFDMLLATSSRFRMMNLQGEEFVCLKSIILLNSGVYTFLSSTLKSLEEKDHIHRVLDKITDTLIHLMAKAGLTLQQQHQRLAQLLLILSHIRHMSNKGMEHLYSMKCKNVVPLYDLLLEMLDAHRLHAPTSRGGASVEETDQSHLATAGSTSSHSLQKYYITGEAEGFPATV
Aryl hydrocarbon receptor (Homo sapiens), sequence (P35869 whole entry, looked up): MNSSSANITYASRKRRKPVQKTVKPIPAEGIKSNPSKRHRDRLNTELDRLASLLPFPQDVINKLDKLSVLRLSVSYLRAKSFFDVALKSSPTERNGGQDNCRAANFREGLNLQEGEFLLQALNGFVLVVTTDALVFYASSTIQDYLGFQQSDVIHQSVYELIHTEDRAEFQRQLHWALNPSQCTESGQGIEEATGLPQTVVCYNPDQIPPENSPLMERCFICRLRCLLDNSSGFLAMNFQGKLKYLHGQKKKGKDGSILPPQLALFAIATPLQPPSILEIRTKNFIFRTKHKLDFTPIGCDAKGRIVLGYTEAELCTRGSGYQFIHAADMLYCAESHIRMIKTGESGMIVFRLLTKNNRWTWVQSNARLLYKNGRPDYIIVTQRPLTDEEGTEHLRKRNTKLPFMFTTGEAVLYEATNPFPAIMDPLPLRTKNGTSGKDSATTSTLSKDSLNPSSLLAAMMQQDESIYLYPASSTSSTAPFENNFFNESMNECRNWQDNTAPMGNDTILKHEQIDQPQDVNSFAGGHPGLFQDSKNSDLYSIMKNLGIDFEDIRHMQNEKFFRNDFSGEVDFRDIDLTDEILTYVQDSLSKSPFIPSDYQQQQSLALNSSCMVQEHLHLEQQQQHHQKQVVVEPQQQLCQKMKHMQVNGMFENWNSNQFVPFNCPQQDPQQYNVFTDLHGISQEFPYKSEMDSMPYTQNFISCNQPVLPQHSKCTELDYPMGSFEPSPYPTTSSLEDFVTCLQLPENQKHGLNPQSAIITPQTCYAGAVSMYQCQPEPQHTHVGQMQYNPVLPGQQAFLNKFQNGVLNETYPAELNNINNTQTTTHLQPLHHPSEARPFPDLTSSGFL
Peroxisome proliferator-activated receptor gamma (Homo sapiens), sequence (P37231 whole entry, looked up): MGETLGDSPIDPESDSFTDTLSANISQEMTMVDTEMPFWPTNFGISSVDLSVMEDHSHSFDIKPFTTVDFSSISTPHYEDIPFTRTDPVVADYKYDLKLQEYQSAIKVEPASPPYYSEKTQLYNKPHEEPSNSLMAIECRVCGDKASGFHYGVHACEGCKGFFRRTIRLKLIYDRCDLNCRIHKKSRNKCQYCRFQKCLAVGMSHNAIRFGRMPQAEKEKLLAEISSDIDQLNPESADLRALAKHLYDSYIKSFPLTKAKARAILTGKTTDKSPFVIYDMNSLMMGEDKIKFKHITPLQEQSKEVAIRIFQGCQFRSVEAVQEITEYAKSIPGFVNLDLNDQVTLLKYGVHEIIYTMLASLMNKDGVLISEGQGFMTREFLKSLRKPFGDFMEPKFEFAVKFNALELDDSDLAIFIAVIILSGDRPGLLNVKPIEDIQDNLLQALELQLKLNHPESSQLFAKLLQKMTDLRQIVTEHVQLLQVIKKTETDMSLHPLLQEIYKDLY
Aromatase (Homo sapiens), sequence (P11511 whole entry, looked up): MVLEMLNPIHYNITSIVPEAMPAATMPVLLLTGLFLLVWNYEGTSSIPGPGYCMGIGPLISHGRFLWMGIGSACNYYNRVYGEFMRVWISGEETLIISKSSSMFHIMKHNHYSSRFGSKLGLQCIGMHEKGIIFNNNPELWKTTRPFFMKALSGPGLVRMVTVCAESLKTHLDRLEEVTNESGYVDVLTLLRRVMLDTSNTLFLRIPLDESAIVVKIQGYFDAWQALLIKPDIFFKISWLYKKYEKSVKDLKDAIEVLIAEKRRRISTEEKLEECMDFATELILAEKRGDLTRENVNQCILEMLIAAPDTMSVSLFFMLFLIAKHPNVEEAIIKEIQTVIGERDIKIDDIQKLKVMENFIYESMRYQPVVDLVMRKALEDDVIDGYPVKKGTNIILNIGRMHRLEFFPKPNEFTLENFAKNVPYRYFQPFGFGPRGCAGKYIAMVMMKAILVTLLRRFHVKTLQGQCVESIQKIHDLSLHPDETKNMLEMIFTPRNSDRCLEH
Nuclear receptor subfamily 1 group I member 2 (Rattus norvegicus), sequence (Q9R1A7 whole entry, looked up): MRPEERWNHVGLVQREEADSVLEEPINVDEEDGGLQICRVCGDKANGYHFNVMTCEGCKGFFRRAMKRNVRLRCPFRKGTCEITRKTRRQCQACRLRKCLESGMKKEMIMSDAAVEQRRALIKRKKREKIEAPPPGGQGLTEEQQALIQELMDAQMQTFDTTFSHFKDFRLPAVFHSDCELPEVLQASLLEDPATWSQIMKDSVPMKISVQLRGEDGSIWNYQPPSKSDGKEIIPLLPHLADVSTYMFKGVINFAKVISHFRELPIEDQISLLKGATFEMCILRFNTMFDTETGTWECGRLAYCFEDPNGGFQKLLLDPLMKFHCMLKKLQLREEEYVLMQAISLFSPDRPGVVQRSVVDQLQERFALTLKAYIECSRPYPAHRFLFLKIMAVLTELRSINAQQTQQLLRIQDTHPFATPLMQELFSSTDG

c1ccc(C2(c3ccccc3)CC2C2=NCCN2)cc1 (configuration not stated)
inactive: Potency [1] | Potency [2] | Potency [3] | outcome [4] | Potency [5] | Potency [6] | outcome [7] | Potency [8] | Potency [9] | Potency [10] | outcome [11] | outcome [12] | Potency [13] | Potency [14] | Potency [15] | Potency [16] | Potency [17] | Potency [18] | Potency [19] | Potency [20] | Potency [21] | Potency [22] | Potency [23] | Potency [24] | Potency [26] | Potency [27] | Potency (Aromatase (Homo sapiens)) | Potency [28] | Potency [29] | Potency [30] | Potency [31] | Potency [32] | Potency [33] | Potency [34] | Potency [35] | Potency [36] | Potency [37] | Potency [38] | max activation [39] -1.58%
active: Potency [25] 700 pM

Oc1ccc2c3c1O[C@H]1c4oc5ccccc5c4C[C@@]4(O)C(C2)N(CC2CC2)CCC314 (some centres not stated)
inactive: Potency [32] | Potency [34] | Potency [35] | Potency [36] | Potency [37]

NC1CC1c1ccccc1 (configuration not stated)
inactive: Potency [32] | Potency [36]

Cc1cc([C@@H]2CCCN2C)on1
inactive: Potency [32] | Potency [33] | Potency [35] | Potency [36] | Potency [37]
